Results: PubChem BioAssay AID1224921 (Broad Institute, 2016)
Screen size: about 1,400 compounds; about 350 (25%) were called active. Roughly 2% stayed inconclusive and do not appear here. The rule behind the calls is not given here. Not all results are given here. Results with a measured potency or affinity are listed apart.

Assay: inhibitors of Clostridioides difficile proliferation – 4-point retest, confirmation (AID 1224921);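 note: plate controls were DMSO wells for no effect and levofloxacin 16 µg/mL wells for full effect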
Conditions: Clostridioides difficile clinical isolate growth, OD600, 24 h, hits give low values; at 30 µM unless noted

Max activity, inactive:
CO[C@@H]1CN(C)C(=O)c2ccc(NC(=O)C3CC3)cc2OC[C@@H](C)N(Cc2cncnc2)C[C@@H]1C -9.09% [at 1.95 µM]
CCCC#Cc1ccc2c(c1)O[C@@H](CN(C)C(=O)c1ccccc1F)[C@@H](C)CN([C@@H](C)CO)S2(=O)=O 23.4%
C[C@@H]1CN([C@@H](C)CO)C(=O)Cc2cc(NC(=O)c3ccncc3)ccc2O[C@H]1CN(C)Cc1ccc(Cl)c(Cl)c1 36.8% [at 8 µM]
COc1ccc(CNC(=O)C[C@H]2CC[C@H](NC(=O)c3cccc(F)c3)[C@@H](CO)O2)cc1 -5.36% [at 1.95 µM]
C[C@H]1CCCCO[C@H](CN(C)Cc2ccc3c(c2)OCO3)[C@@H](C)CN([C@@H](C)CO)C(=O)c2cc(NC(=O)Nc3ccc(F)cc3)ccc2O1 29.6%
O=C(NCCc1ccccc1)[C@@H]1[C@@H](CO)[C@@H]2Cn3c(cccc3=O)[C@H]1N2C(=O)C1CC1 -6.59%
CCCN1C[C@H](C)[C@@H](OC)CN(C)C(=O)c2ccc(NC(=O)Nc3c(C)noc3C)cc2OC[C@H]1C 6.66%
CO[C@H]1CN(C)C(=O)c2cc(NC(=O)Nc3ccc(Cl)cc3)ccc2OC[C@H](C)N(C(=O)Nc2c(C)noc2C)C[C@@H]1C -13% [at 8 µM]
Cc1ccc(-c2ccc3c(c2)O[C@H](CN(C)Cc2cccnc2)[C@@H](C)CN([C@H](C)CO)S3(=O)=O)cc1 31.7%
CO[C@@H]1CN(C)C(=O)c2ccc(NS(=O)(=O)c3ccc(C)cc3)cc2OC[C@@H](C)N(C(=O)NC(C)C)C[C@H]1C 14.4%
CCCN1C[C@H](C)[C@H](OC)CN(C)C(=O)c2cc(NC(=O)CC)ccc2OC[C@@H]1C 7.21% [at 8 µM]
O=C(C[C@@H]1C=C[C@@H](NC(=O)Cc2ccccn2)[C@H](CO)O1)NCCCN1CCOCC1 2.76% [at 0.5 µM]
CC(C)CC#Cc1ccc2c(c1)O[C@@H](CN(C)Cc1ccncc1)[C@H](C)CN([C@@H](C)CO)S2(=O)=O 29.7%
COc1ccc(-c2ccc([C@@H]3[C@@H](CO)N(C(=O)C4CCCC4)[C@H]3C#N)cc2)cc1 25% [at 7.5 µM]
CCCC(=O)Nc1ccc2c(c1)C(=O)N(C)C[C@H](OC)[C@H](C)CN(Cc1ccc(F)cc1)[C@@H](C)CO2 17.3%
C[C@@H]1CN([C@H](C)CO)C(=O)c2cc(C#Cc3ccccc3F)cnc2O[C@@H]1CN(C)C(=O)C1CCOCC1 17.1%
COc1cccc(C#Cc2cnc3c(c2)C(=O)N([C@@H](C)CO)C[C@H](C)[C@@H](CN(C)C)O3)c1 -9.5% [at 1.95 µM]
CC(=O)N(C)C[C@H]1Oc2ncc(C#Cc3ccccc3F)cc2C(=O)N([C@@H](C)CO)C[C@@H]1C 60.6%
COc1cccc(C#Cc2cnc3c(c2)C(=O)N([C@H](C)CO)C[C@@H](C)[C@H](CN(C)C)O3)c1 6.76%
CCNC(=O)C[C@H]1C=C[C@H](NS(=O)(=O)c2ccc(F)cc2)[C@H](CO)O1 -12%
O=C(C[C@@H]1C[C@H]2c3cc(NC(=O)Nc4ccc(C(F)(F)F)cc4)ccc3O[C@H]2[C@@H](CO)O1)NCc1ccc2c(c1)OCO2 -23.2% [at 8 µM]
CO[C@@H]1CN(C)C(=O)c2ccc(NS(=O)(=O)c3ccccc3C)cc2OC[C@@H](C)N(S(C)(=O)=O)C[C@H]1C -12.6% [at 8 µM]
C[C@@H]1CN([C@@H](C)CO)S(=O)(=O)c2ccc(C#Cc3ccc(F)cc3)cc2O[C@@H]1CN(C)C(=O)NC1CCCCC1 -4.75% [at 8 µM]
C[C@@H]1CN([C@@H](C)CO)C(=O)c2cc(NS(=O)(=O)c3ccc(Cl)cc3)ccc2O[C@@H]1CN(C)Cc1ccccc1 18.9%
CO[C@H]1CN(C)C(=O)c2cc(NC(=O)C3CCOCC3)ccc2OC[C@@H](C)N(C(=O)c2ccccc2)C[C@H]1C -10.4% [at 1.95 µM]
CO[C@H]1CN(C)C(=O)c2cc(NC(=O)C3CC3)ccc2OC[C@H](C)N(C(=O)c2ccccn2)C[C@@H]1C 5.91%
CO[C@@H]1CN(C)C(=O)c2cc(NC(=O)C3CCOCC3)ccc2OC[C@H](C)N(C(=O)c2ccccc2)C[C@H]1C -8.41% [at 0.5 µM]
CO[C@H]1CN(C)C(=O)c2cc(NC(=O)C3CCOCC3)ccc2OC[C@H](C)N(C(=O)c2ccccc2)C[C@H]1C -6.51%
CO[C@@H]1CN(C)C(=O)c2ccc(NC(=O)C3CCC3)cc2OC[C@H](C)N(C(=O)CN(C)C)C[C@@H]1C -13.6% [at 0.5 µM]
CO[C@H]1CN(C)C(=O)c2ccc(NC(=O)C3CCC3)cc2OC[C@H](C)N(C(=O)CN(C)C)C[C@H]1C -8.4%
C[C@H]1CN([C@@H](C)CO)S(=O)(=O)c2ccc(C#CCC3CCCC3)cc2O[C@@H]1CN(C)C(=O)CC1CC1 19.7% [at 8 µM]
CO[C@H]1CN(C)C(=O)c2ccc(NC(=O)c3nc4ccccc4s3)cc2OC[C@H](C)N(Cc2cccnc2)C[C@H]1C 37.7%
CO[C@@H]1CN(C)C(=O)c2cc(NC(=O)Nc3ccccc3Cl)ccc2OC[C@@H](C)N(S(C)(=O)=O)C[C@H]1C -12.2% [at 0.5 µM]
O=C(CN1CCOCC1)N[C@@H]1CC[C@@H](CCNS(=O)(=O)c2ccccc2F)O[C@@H]1CO -8.89% [at 0.5 µM]
C[C@@H]1CN([C@@H](C)CO)C(=O)c2ccccc2-c2ccccc2CO[C@H]1CN(C)S(=O)(=O)c1ccc(Cl)cc1 33.2% [at 35 µM]
C[C@H](CO)N1C[C@H](C)[C@H](CN(C)S(=O)(=O)c2ccccc2)Oc2ccc(NC(=O)Nc3cccc4ccccc34)cc2C1=O -17.7% [at 8 µM]
